Measured values taken from PubChem BioAssay (NCATS).
Records with an inconclusive call do not appear. Activity calls are given as the source filed them. Unless noted, calls follow the shape of the dose curve; as a rule, active = well fitted curve in the direction sought with a large enough effect; inconclusive = small, poorly fitted or top-dose-only effect, or another doubt; inactive = no such curve, though single readings can be large; an effect the other way counts as inactive or inconclusive.

Experiments:
[1] = qHTS assay for small molecule disruptors of the mitochondrial membrane potential - 1 hr assay (AID 651754; calls by dose curve; also: % is scaled to controls: 0 for no effect and ±100 for the full control effect; nearly all actives have a fitted effect of over 35% in size); conditions: series mostly up to 92.2 µM
Outline: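 Mitochondrial potential in living HepG2 cells after 1 hr compound treatment at 37C was read with Mito-MPS dye added for a further 30 min. Red aggregate and green monomer fluorescence were measured; loss of potential leaves dye as cytoplasmic monomers.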

[2] = qHTS assay for small molecule disruptors of the mitochondrial membrane potential - 5 hr assay (AID 651755; calls by dose curve; also: % is scaled to controls: 0 for no effect and ±100 for the full control effect; nearly all actives have a fitted effect of over 40% in size); conditions: JC-1-type ratio dye; series mostly up to 92.2 µM
Outline: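 Seed HepG2 overnight, add compound, incubate 5 hr at 37C and 5% CO2, stain 30 min with Mito-MPS, then measure monomer (490/535 nm) and aggregate (540/590 nm) fluorescence.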

[3] = target: Tumor necrosis factor (Homo sapiens) (UniProt P01375); test: qHTS assay to identify small molecules that stimulate Tumor Necrosis Factor-alpha (TNF-alpha) secretion (AID 651757; active = well fitted curve in the direction sought with a large enough effect in the signal ratio; the % refers to the signal ratio; also: 0% is about no effect); conditions: Human cells, HTRF 665/615 ratio; series mostly up to 92.2 µM
Outline: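 Secreted TNF-alpha quantified by TR-FRET sandwich of two labeled anti-TNF-alpha antibodies, incubated 3 hr at room temperature. Preceded by 17 hr, 37 C compound treatment of THP-1 cells at 3000 cells/well.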

[4] = qHTS assay for environmental chemicals that activate the Aryl hydrocarbon Receptor (AhR) signaling pathway (AID 651777); conditions: 1A2-DRE human hepatoma cells, luciferase, 24 h; activation: active compounds read high; also: % of control where 0% means no effect; nearly all actives have a fitted effect of over 15% in size
Outline: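 Luminescence read-out: One-Glo added for 30 min at RT after 24 hr compound treatment (37 C, 5% CO2) of human hepatoma cells expressing a DRE/CYP1A2 promoter–luciferase reporter; increased signal indicates AhR activation.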

[5] = target: Peroxisome proliferator-activated receptor alpha (Homo sapiens) (UniProt Q07869); test: qHTS assay for small molecule agonists of the peroxisome proliferator-activated receptor alpha (PPARalpha) signaling pathway (AID 651778); conditions: PathHunter PPARalpha complementation, chemiluminescence, 6 h; active compounds read high; also: % of control where 0% means no effect
Outline: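 Cells plated at 2,000/well and held overnight at 37 C, 5% CO2, then compound added by pin tool for 6 hr; after PathHunter detection reagent and 60 min at room temperature, chemiluminescence from enzyme complementation was read.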

[6] = target: Nuclear receptor ROR-gamma (Homo sapiens) (UniProt P51449); test: qHTS assay for small molecule antagonists of the retinoid-related orphan receptor gamma (ROR-gamma) signaling pathway (AID 651802); conditions: ROR-gamma antagonist cell reporter assay; series mostly up to 92.2 µM;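 also: CHO cells with doxycycline-induced ROR-gamma expression; luciferase reporter luminescence driven by ROR response element; % is scaled to controls: 0 for no effect and ±100 for the full control effect; nearly all actives have a fitted effect of over 60% in size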
Outline: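 Luminescence (One-Glo, 30 min RT) measured 16 h after compound addition and doxycycline induction at 37C. Reporter: RORE-luciferase under TET-inducible ROR-gamma in CHO cells.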

[7] = qHTS assay for small molecule agonists of the antioxidant response element (ARE) signaling pathway measured by Nrf2-dependant transcriptional activity (AID 720636; active = well fitted curve in the direction sought with a large enough effect in the repeat runs; an effect the other way counts as inactive or inconclusive;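 also: HepG2 cells with an ARE-driven luciferase reporter; % of control where 0% means no effect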); conditions: ARE-luc HepG2, Nrf2 luciferase reporter, 16 h; series mostly up to 92.4 µM
Outline: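 HepG2 ARE-luc reporter line, 1% dialyzed FBS; 6 hr attachment at 37 C, compound pinned in, 16 hr at 37 C/5% CO2; ONE-Glo, 30 min RT, luminescence read.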

[8] = qHTS assay for small molecule antagonists of the retinoid-related orphan receptor gamma (ROR-gamma) signaling pathway - cell viability counter screen (AID 720652; active = well fitted curve in the direction sought with a large enough effect in the repeat runs; an effect the other way counts as inactive or inconclusive;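 also: CHO reporter cells with doxycycline-induced ROR-gamma expression; compound exposure lasted 16 hr before ATP read; % is scaled to controls: 0 for no effect and ±100 for the full control effect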); conditions: RORgamma reporter cell line viability counter screen; series mostly up to 92.2 µM
Outline: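 Cytotoxicity counter screen: intracellular ATP (CellTiter-Glo luminescence) measured in the doxycycline-induced CHO RORE-luciferase reporter line after 16 hr compound exposure at 37 C, 5% CO2.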

[9] = qHTS assay for small molecule agonists of the antioxidant response element (ARE) signaling pathway measured by Nrf2-dependant transcriptional activity - cell viability counter screen (AID 720653; active = well fitted curve in the direction sought with a large enough effect in the repeat runs; an effect the other way counts as inactive or inconclusive; also: % is scaled to controls: 0 for no effect and ±100 for the full control effect); conditions: ARE-bla HepG2 viability, CellTiter-Glo ATP luminescence, 16 h; active compounds read low
Outline: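 ARE-bla HepG2 cells (2,000/well) rested 5 hrs at 37C/5% CO2, then exposed to compounds in DMSO for 16 hrs. Viability was read in the same wells as intracellular ATP by luminescence, 30 min at room temperature after reagent addition.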

[10] = qHTS assay for cell viability of HEK293 cells (AID 743288); conditions: ATP luminescence (CellTiter-Glo), 18 h, active compounds read low; also: % is scaled to controls: 0 for no effect and ±100 for the full control effect; nearly all actives have a fitted effect of over 50% in size
Outline: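 Steps: plate 2,000 parental HEK293 cells per well; incubate ≥5 h, 37 C; add compounds in DMSO; incubate 18 h, 37 C; add CellTiter-Glo; wait 30 min at room temperature; read luminescence.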

[11] = qHTS assay for cell viability of the p53RE-bla HCT-116 cell line (AID 743292); conditions: p53RE-bla HCT-116 viability, ATP luminescence, 16 h; series mostly up to 95 µM; also: % is scaled to controls: 0 for no effect and ±100 for the full control effect; nearly all actives have a fitted effect of over 55% in size
Outline: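 Luminescent ATP quantitation (CellTiter-Glo) served as the viability read-out; reagent was added after 16 h compound exposure at 37 C and read after 30 min at room temperature. Cells: p53RE-bla HCT-116, 4,000 per well.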

[12] = target: Nuclear receptor subfamily 1 group I member 2 (Rattus norvegicus) (UniProt Q9R1A7); test: qHTS assay for small molecule activators of the rat pregnane X receptor (rPXR) signaling pathway (AID 651751; call rule not given here; also: 0% is about no effect); conditions: rPXR reporter cells, luciferase (One-Glo), 24 h
[13] = qHTS assay for small molecule activators of the human pregnane X receptor (PXR) signaling pathway (AID 720659; call rule not given here; also: 0% is about no effect); conditions: DPX-2 HepG2 CYP3A4-luciferase, 24 h; series mostly up to 92.3 µM

Chain of Tumor necrosis factor (Homo sapiens) (P01375 whole entry, looked up): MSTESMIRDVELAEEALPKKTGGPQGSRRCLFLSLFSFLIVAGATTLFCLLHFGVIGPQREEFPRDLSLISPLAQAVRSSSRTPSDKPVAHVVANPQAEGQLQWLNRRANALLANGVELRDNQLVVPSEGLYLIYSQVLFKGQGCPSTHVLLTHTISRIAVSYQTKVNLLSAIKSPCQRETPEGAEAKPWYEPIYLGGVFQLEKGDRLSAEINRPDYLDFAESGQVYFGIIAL
Chain of Nuclear receptor ROR-gamma (Homo sapiens) (P51449 whole entry, looked up): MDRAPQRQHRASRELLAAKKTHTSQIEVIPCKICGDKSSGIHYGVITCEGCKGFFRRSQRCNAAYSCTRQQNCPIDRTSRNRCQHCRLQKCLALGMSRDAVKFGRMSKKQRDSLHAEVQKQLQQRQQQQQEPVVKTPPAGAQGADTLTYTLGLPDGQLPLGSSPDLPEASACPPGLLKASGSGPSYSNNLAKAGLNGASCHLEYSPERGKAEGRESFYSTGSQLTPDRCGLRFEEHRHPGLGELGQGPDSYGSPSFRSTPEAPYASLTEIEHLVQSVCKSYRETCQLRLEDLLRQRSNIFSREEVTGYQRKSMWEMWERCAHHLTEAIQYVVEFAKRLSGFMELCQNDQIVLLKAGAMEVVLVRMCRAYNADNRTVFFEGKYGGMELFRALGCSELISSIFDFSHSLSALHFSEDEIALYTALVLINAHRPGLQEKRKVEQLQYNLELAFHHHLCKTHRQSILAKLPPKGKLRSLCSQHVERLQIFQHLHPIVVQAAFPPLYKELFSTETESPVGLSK
Chain of Peroxisome proliferator-activated receptor alpha (Homo sapiens) (Q07869 whole entry, looked up): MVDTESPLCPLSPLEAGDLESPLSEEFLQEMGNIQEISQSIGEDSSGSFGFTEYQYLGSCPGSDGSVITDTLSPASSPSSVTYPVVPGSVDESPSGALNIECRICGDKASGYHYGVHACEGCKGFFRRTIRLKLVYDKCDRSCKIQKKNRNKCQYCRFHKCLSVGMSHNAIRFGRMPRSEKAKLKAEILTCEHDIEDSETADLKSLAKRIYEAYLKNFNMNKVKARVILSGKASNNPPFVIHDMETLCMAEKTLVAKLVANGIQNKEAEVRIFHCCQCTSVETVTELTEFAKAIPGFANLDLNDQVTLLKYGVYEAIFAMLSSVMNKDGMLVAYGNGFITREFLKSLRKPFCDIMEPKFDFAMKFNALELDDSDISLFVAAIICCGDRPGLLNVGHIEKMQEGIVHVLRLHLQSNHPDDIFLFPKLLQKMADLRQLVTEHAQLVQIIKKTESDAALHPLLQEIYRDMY
Chain of Nuclear receptor subfamily 1 group I member 2 (Rattus norvegicus) (Q9R1A7 whole entry, looked up): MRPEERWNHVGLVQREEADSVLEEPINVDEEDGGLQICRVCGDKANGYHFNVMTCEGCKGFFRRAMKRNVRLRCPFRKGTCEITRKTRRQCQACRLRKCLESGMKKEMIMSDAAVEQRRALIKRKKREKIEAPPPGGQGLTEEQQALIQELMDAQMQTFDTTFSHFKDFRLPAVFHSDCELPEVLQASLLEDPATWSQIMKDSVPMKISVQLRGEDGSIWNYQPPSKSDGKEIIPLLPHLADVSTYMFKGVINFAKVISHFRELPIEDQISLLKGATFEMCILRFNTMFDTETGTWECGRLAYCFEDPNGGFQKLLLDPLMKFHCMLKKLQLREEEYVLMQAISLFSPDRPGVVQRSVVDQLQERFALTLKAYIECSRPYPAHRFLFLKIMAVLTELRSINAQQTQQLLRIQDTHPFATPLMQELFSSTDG

O=[N+]([O-])c1ccc(CCO)cc1
inactive: Potency [1] | Potency [2] | Potency [3] | activation [4] 0.416% | max response [5] -1.57% | Potency [6] | outcome [7] | Potency [8] | max response [9] -24.2% | max response [10] -6.69% | Potency [11] | max response [12] 0.179% | outcome [13]

C=CCOC(=O)COCCC(C)C
inactive: Potency [1] | Potency [2] | Potency [3] | activation [4] -0.312% | max response [5] -5.81% | Potency [6] | outcome [7] | max response [10] -0.0294% | Potency [11] | max response [12] -3.06% | outcome [13]

O=C1NC(=O)c2cc([N+](=O)[O-])ccc21
inactive: Potency [1] | Potency [2] | Potency [3] | activation [4] -0.349% | max response [5] -3.3% | Potency [6] | outcome [7] | Potency [8] | max response [9] -3.07% | max response [10] -4.71% | Potency [11] | max response [12] 1.8% | outcome [13]

CC(=O)OCCC(C)C
inactive: Potency [1] | Potency [2] | Potency [3] | activation [4] 0.441% | max response [5] -9.14% | Potency [6] | outcome [7] | Potency [8] | max response [9] -11% | max response [10] 3.44% | Potency [11] | max response [12] 8.07% | outcome [13]

O=CNc1ccccc1
inactive: Potency [1] | Potency [2] | Potency [3] | activation [4] -0.556% | max response [5] -2.49% | Potency [6] | outcome [7] | max response [9] -3.88% | max response [10] -2.01% | Potency [11] | max response [12] 1.37% | outcome [13]

C=C(C)C(=O)OCC(C)C
inactive: Potency [1] | Potency [2] | Potency [3] | activation [4] -0.68% | max response [5] -4.6% | Potency [6] | outcome [7] | max response [9] -3.35% | max response [10] 2.75% | Potency [11] | max response [12] 5.41% | outcome [13]

O=C1C=CCCC1
inactive: Potency [1] | Potency [2] | Potency [3] | activation [4] 0.397% | max response [5] 2.89% | Potency [6] | outcome [7] | Potency [8] | max response [9] 4.99% | Potency [11] | max response [12] 0.149% | outcome [13]

C/C=C(/C)C#N
inactive: Potency [1] | Potency [2] | Potency [3] | activation [4] 1.73% | max response [5] -2.14% | Potency [6] | outcome [7] | max response [9] -5.17% | max response [10] 0.0053% | Potency [11] | max response [12] 8.65% | outcome [13]

Cc1cc(C)cc(O)c1
inactive: Potency [1] | Potency [2] | Potency [3] | activation [4] -0.55% | max response [5] -2.86% | Potency [6] | outcome [7] | Potency [8] | max response [10] -5.39% | Potency [11] | max response [12] -0.901% | outcome [13]

CCNS(=O)(=O)c1ccc(C)cc1
inactive: Potency [1] | Potency [2] | Potency [3] | activation [4] -1.7% | max response [5] -3.34% | Potency [6] | outcome [7] | Potency [8] | max response [9] -1.66% | max response [10] -4.78% | Potency [11] | max response [12] 2.12% | outcome [13]

NC(=O)c1ccccc1[N+](=O)[O-]
inactive: Potency [1] | Potency [2] | Potency [3] | activation [4] -0.127% | max response [5] -0.939% | Potency [6] | outcome [7] | Potency [8] | max response [10] 7.1% | Potency [11] | max response [12] -1.43% | outcome [13]

COc1ccc(N)c(C)c1
inactive: Potency [1] | Potency [2] | Potency [3] | activation [4] 1.75% | max response [5] -5.31% | Potency [6] | outcome [7] | Potency [8] | max response [9] -1.87% | max response [10] -3.7% | Potency [11] | max response [12] 7.59% | outcome [13]

COc1ccc(OC)cc1
inactive: Potency [1] | Potency [2] | Potency [3] | activation [4] 0.641% | max response [5] -4.92% | Potency [6] | outcome [7] | max response [9] 4.82% | max response [10] -1.36% | Potency [11] | max response [12] 2.22% | outcome [13]

Nc1ccccc1[N+](=O)[O-]
inactive: Potency [1] | Potency [2] | Potency [3] | activation [4] -0.331% | max response [5] -3.89% | Potency [6] | outcome [7] | Potency [8] | max response [10] -7.67% | Potency [11] | max response [12] -0.731% | outcome [13]

CCCCCCC(=O)O
inactive: Potency [1] | Potency [2] | Potency [3] | activation [4] 0.903% | max response [5] 14.5% | Potency [6] | outcome [7] | max response [9] -2.08% | max response [10] -7.36% | max response [12] -2.97% | outcome [13]

CC(=O)OC(C)C
inactive: Potency [1] | Potency [2] | Potency [3] | activation [4] -2.35% | max response [5] -3.3% | Potency [6] | outcome [7] | max response [9] -4.19% | max response [10] 1.6% | max response [12] -1.92% | outcome [13]
